One assay has as its target BRD2. Nature of the assay: pooled miR-30 sensor sort-seq; sequence = guide strand. The note with it: shRNA.
As to TAAAATCTTGCATACACTCTGA, the sensor-assay potency score (higher = more potent) was -0.097.
The same measure, in the same setting: with TTGTTTTCAAGTCTCCTCTTAA the figure was -0.54.
Still for that read-out and setting: to TTTCTCATTCGCTTTCTTGGGG belongs 0.425.

For a further assay, the target named is BRMS1L. Described as above. The note with it: shRNA.
The sequence TTTGGTAACACTAATAAGGTAA registered a sensor-assay potency score (higher = more potent) of -0.0586.
Take TTCTGAGCTATCTCCATCCTCG: the sensor-assay potency score (higher = more potent) was -0.213.
The same measure, in the same setting: to TTCAGATCTAGCACTGTGCAGA belongs -0.0416.
Same read-out and setting: with TTCTTTACAGATTCTAAGCAGA the figure was -0.334.
Still for that read-out and setting: to TGGACCTGAAACAACAACTGGC belongs -0.0627; to TATAGCAACAGCTTTTCGCTCT, 0.681.
The sequence TTCTTCTTCTTTCACAGTCTTC came in with a sensor-assay potency score (higher = more potent) of -0.927.
On the same count and under the same terms, to TAACATATCAATGAGATCTATT belongs -0.518; to TTCTTTATAAAGTTGATCTTTG, -0.111.
The sequence TTCAAGAATATCAAGATCTTGT came in with a sensor-assay potency score (higher = more potent) of 0.566.
Take TTGTAGTTTTGCATCCACCTGA: the sensor-assay potency score (higher = more potent) was determined as 0.526.
Same read-out and setting: to TTCACAGTCTTCATCATCCATT belongs -0.228.

A further assay addresses BRP44L. The assay is described as above. The note with it: shRNA.
For the sequence TTTTTCATTAAGTAAATTCTAA, the sensor-assay potency score (higher = more potent) was -0.748.
Same read-out and setting: with TAGTCCCGGAAATCCTTGCTTC the figure was -0.727.
The same measure, in the same setting: to TAACATTTTTAAACAGTGGGGA belongs 0.282; to TTGCTTCGGACATAGTCCGCCG, -0.944.
On the same count and under the same terms, to TACCTTGTAGGCAAATCTCATG belongs -1.15; to TTCGGACATAGTCCGCCGCTTT, -1.36; to TCGTGTTTGATAAGCCGCCCTC, -0.468.
TTTTGAGCTACTCTTTATGGAA registered a sensor-assay potency score (higher = more potent) of -0.685.
The same measure, in the same setting: to TTAATTGCATATTTTGAGCTAC belongs -0.357.
Same read-out and setting: to ATGAATGTCAAAGAATAGCAAC belongs -1.23.
On the same count and under the same terms, with TCAAAGAATAGCAACAGAGGGC the figure was -0.477; with TTTGATAAGCCGCCCTCCCTGG, -0.467.

For a further assay, the target named is BST2. Described as above. The note with it: shRNA.
Take TACAGCGCTTATCCCCGTCTTC: the sensor-assay potency score (higher = more potent) was -1.34.
On the same count and under the same terms, to ATTAGGGCCATCACAGTGTGGT belongs -0.491; to TCAGTCGCTCCACCTCTGCAGA, -1.23.
Consider TCAAGCTCCTCCACTTTCTTTT, for which the sensor-assay potency score (higher = more potent) is -0.76.
With TTGATGGTGAAGATAATCAAGG, the sensor-assay potency score (higher = more potent) is -1.58.
The same measure, in the same setting: to TTCTCTTCTCAGTCGCTCCACC belongs -0.48.
On the same count and under the same terms, with TTCTTGTCCGCGATTCTCACGC the figure was -0.275; with TCGCTGTTGGCCTTGATGGTGA, -1.17.
On the same count and under the same terms, to TTTAATGTAGTGATCTCTCCCT belongs 0.397.
In turn, ATTCTCACGCTTAAGACCTGGT gave a sensor-assay potency score (higher = more potent) of -0.0201.
As for ATGTAGTGATCTCTCCCTCAAG, the sensor-assay potency score (higher = more potent) was -1.69.
On the same count and under the same terms, with TTTCTCTTCTCAGTCGCTCCAC the figure was 0.121; with TAATGTAGTGATCTCTCCCTCA, 0.239.

These data come from the OligoGym collection.
Further: reference of the scale not given here.
